The values that follow come from PMC5540273 (PLoS ONE, 2017).

Test systems include IRAK1; IRAK3; IRAK4; ITK.
Common to all, as to settings: concentration: 1 μM, replicates: in singlicate; n = 1
The test system of test [1] is JAK1(JH1domain-catalytic).
For test [2], the system named is JAK1(JH2domain-pseudokinase).
The subject of test [3] is JAK2(JH1domain-catalytic).
Test [4] has as its system JAK3(JH1domain-catalytic).
For the next test, the system named is T1, JNK1.
T1 construct: gene MAPK8

In the next test the test system is T2, JNK2.
T2 construct: gene MAPK9
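Note: KINOMEscan kinase panel screen.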

For `CCCCc1nn2ncccc2c1-c1ccnc(NC2CC2)n1` [GW684374], the “%Inh” value in the test with IRAK1 is given as 28%; in the test with IRAK3, 13%; in the test with IRAK4, 12%; in the test with ITK, 0%; in test [1] it was 7%; in test [2], 0%. The “%Inh” value in test [3] is reported as 0%; in [4], 0%; with JNK1, 63%; with JNK2, 84%.
For `Cn1cncc1-c1cc2c(Nc3ccc(OCc4ccccc4)cc3)ncnc2cn1` [GW281179], the “%Inh” value with IRAK1 was found to be 30%; with IRAK3, 1%; in the test with IRAK4 it was 17%; in the test on ITK it was 12%; in test [1], 14%; in [2], 0%. Further, the “%Inh” value in [3] is reported as 4%; in test [4], 0%; in the test with JNK1 it was 13%; with JNK2 it was 1%.
Turning to `CSc1ccc(-c2nc3n(c2-c2ccncc2)CCC3)cc1` [SKF-105561], the “%Inh” value in the test on IRAK1 was 21%; in the test with IRAK3, 0%; with IRAK4, 6%; in the test with ITK, 12%; in [1], 8%; in test [2], 15%. Further, the “%Inh” value in [3] is 4%; in test [4], 0%; in the test on JNK1 it was 31%; in the test on JNK2, 49%.
On to `CS(=O)(=O)CCNCc1nc(-c2ccc3ncnc(Nc4ccc5c(cnn5Cc5ccccc5)c4)c3c2)cs1.Cl.Cl` [GW569716], for which the “%Inh” value with IRAK1 is reported as 37%; with IRAK3 it was 0%; in the test with IRAK4, 19%; with ITK, 17%; in test [1] it was 0%; in test [2], 0%. Also, the “%Inh” value in test [3] is 0%; in test [4], 0%; in the test with JNK1, 12%; in the test with JNK2, 2%.
As for `O=c1cc(N2CCOCC2)nc2n(Cc3cccc(Cl)c3Cl)c3ccccc3n12` [GSK2299009], the “%Inh” value was determined as 12% in the test on IRAK1; 15% with IRAK3; 4% in the test on IRAK4; 13% with ITK; 24% in test [1]; 0% in [2]. The “%Inh” value is recorded as 0% in test [3], 0% in [4], 7% in the test with JNK1 and 32% with JNK2.
